# “And” between values parts separate entries of the source, which are not always exact repeats. Equal entries are not always repeated. About 5,800 (36%) of roughly 16,000 compounds were called active. Roughly 23% stayed inconclusive and do not appear here. This is one part of the list. Values without a mark were called inactive. Calls follow the shape of the dose curve; as a rule, active = well fitted curve in the direction sought with a large enough effect; inconclusive = small, poorly fitted or top-dose-only effect, or effect the other way; inactive = no such curve, though single readings can be large or run the other way.
# Target: Cytochrome P450 2C19 (Homo sapiens) (UniProt P33261)
# Experiment: Cytochrome panel assay with activity outcomes
# Details: recombinant CYP, pro-luciferin dealkylation, luminescence, p450-cyp2c19; series mostly up to 57.1 µM
# % is scaled to controls: 0 for no effect and ±100 for the full control effect.
# Sequence of Cytochrome P450 2C19 (Homo sapiens) (P33261 whole entry, looked up): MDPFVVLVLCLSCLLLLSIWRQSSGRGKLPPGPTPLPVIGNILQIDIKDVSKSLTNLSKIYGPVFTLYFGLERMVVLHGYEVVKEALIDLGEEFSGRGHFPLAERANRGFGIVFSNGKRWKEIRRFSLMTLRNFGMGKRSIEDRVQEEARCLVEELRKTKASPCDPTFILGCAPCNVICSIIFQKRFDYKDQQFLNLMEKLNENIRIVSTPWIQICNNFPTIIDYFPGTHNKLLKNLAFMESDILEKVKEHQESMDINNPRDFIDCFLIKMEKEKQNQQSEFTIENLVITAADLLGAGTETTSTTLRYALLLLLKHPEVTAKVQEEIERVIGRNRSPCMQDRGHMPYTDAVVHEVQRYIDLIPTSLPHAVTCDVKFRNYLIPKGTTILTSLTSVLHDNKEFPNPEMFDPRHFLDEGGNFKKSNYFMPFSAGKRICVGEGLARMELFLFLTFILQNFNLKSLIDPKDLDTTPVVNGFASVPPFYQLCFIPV
Structure (SMILES),AC50,"activity, negative = inhibition"
NS(=O)(=O)c1cc2c(cc1Cl)NC(CSCc1ccccc1)=NS2(=O)=O,,3.64% [at 25.6 µM]
COC(=O)C1(CC(C)C)C=C2C(=C(c3ccccc3)C(=O)C2C)CN1 (stereo not drawn),39.8 µM (active),
CN(C)c1ncc2nc(-c3cc(F)cc(F)c3)c(=O)n(C[C@H]3CCCO3)c2n1,inactive,
Cc1cccc(NC(=O)CCS(=O)(=O)c2cccc3nsnc23)c1C,14.1 µM (active),
CCOC(=O)C1C(=O)C=C(/C=C/c2ccccc2)CC1c1ccc(Cl)cc1 (stereo not drawn),8.91 µM (active),
Cc1cc(C(=O)CSc2nnc(N)s2)c(C)n1CCc1ccc(F)cc1,0.794 µM (active),
Cc1c(NC(C)C)c(=O)n(-c2ccccc2)n1C,inactive,
COc1ccccc1-n1c(SCC(=O)N2CCCC2)nc2cccnc21,inactive,
CCCCOC(OCCCC)[C@H](O)CSc1ccc2ccccc2c1,3.16 µM (active),
COC(=O)c1cnn(C(=O)c2cc(OC)ccc2Br)c1N,20 µM (active),
COc1ccccc1CNCc1cccs1,8.91 µM (active),
Cn1cc(-c2nc3cncnc3n(C3CC3)c2=O)c2ccccc21,inactive,
COc1ccc(CNc2ncnc3ccc(-c4cccc(C#N)c4)cc23)c(OC)c1,inactive,
CCOc1cc(C)ccc1OCc1nnc(SCC(=O)c2cccc([N+](=O)[O-])c2)n1CC,inactive,
Cc1ccc(CN2CC34C=CC(O3)C(C(=O)NCc3ccco3)C4C2=O)cc1 (stereo not drawn),14.1 µM (active),
CCn1c(=N)c(S(=O)(=O)c2ccc(F)cc2)cc2c(=O)n3ccccc3nc21,8.91 µM (active),
COc1ccc(/C=C(/C#N)C(=O)NC2CCCCC2)cc1Br,inactive,
C[C@@]12CCC(=O)C=C1CC[C@@H]1[C@@H]2[C@H](O)C[C@]2(C)[C@@H]1CC[C@]2(O)C(=O)COC(=O)CCC(=O)O,inactive,
COc1ccc(C(=O)Nc2cc(OC)cc(OC)c2)cc1,2.51 µM (active),
CCNc1ncc2ncc(=O)n(Cc3ccc(F)cc3)c2n1,15.8 µM (active),
Cc1[nH]nc2nc(SCC(=O)NCC3CCCO3)n(-c3ccc(Br)cc3)c(=N)c12 (stereo not drawn),11.2 µM (active),
CN(C)c1ncc2nc(-c3cc(F)cc(F)c3)c(=O)n(Cc3ccc(F)cc3)c2n1,inactive,
CCSC(=N)N,inactive,
CSc1nnc2c(n1)OC(C)N(C(=O)c1ccccc1)c1ccccc1-2 (stereo not drawn),inactive,
C/C(=N\NC(=O)Cc1ccc(Cl)cc1)c1ccccn1,5.01 µM (active),

Structure (SMILES),AC50,"activity, negative = inhibition"
OC[C@@H]1NC[C@@H](O)[C@H]1O,inactive,
c1ccc2cc(C3=NCCN3)ncc2c1,inactive,
O=C(Nc1cccc(F)c1)N1CC[C@@]2(CCCN(C(=O)c3cnccn3)C2)C1,inactive,
C=C(C)[C@@H]1CC=C(C(=O)O)CC1,inactive,
CSc1ccc(CNc2ccccc2)cc1,0.631 µM (active),
Cc1ccc2nc(SCC(=O)c3ccc4c(c3)OCO4)[nH]c2c1,2.82 µM (active),
Cc1ccccc1-c1ccc2ncnc(N(C)C)c2c1,7.94 µM (active),
O=C(CCc1ccccc1)NNC(=O)c1ccco1,inactive,
CN1CCN(c2ccncc2S(=O)(=O)N2CCN(C)CC2)CC1,,15.7% [at 11.4 µM]
Cc1ccc(CNC(=O)Cn2c(=O)oc3ccccc32)o1,3.55 µM (active),
COc1ccc(C(=O)N2CCC3(CCCN(Cc4ccncc4)C3)CC2)cc1,inactive,
Cc1ccc(C(=O)N/C(=C/C=C/c2ccccc2)C(=O)NCc2ccco2)cc1,2.24 µM (active),
CCOc1cc(CNCCc2ccc(S(N)(=O)=O)cc2)cc(Cl)c1OCc1ccccc1,3.55 µM (active),
Cc1ccccc1C(=O)N1CCN(c2ccc([N+](=O)[O-])c(N3CCOCC3)c2)CC1,15.8 µM (active),
C=CCSc1nc(NC)c2sccc2n1,14.1 µM (active),
COc1ccc([C@H]2Sc3ccccc3N(CCN(C)C)C(=O)[C@H]2OC(C)=O)cc1,inactive,
Cc1ccc(S(=O)(=O)N[C@@H](CCc2ccccc2)CC(=O)C(C)(C)C)cc1,1.58 µM (active),
O=C(Nc1ccccc1-c1nc2ccccc2[nH]1)c1ccc(S(=O)(=O)N2CCCCC2)cc1,2.51 µM (active),
CC(=O)N1CCC[C@@]2(CCN(Cc3nccs3)C2)C1,inactive,
COc1ccccc1-c1nc(N(C)Cc2ccco2)c2ccccc2n1,20 µM (active),
Clc1ccccc1-c1nccc(-n2ccnc2)n1,2.51 µM (active),
[O-][n+]1c(CN2CCCCC2)nc2cccc3c2c1-c1ccccc1-3,,9.09% [at 11.4 µM]
Nc1ncnc2c1nc(Br)n2[C@H]1O[C@H]2COP(=O)(O)O[C@H]2[C@@H]1O,inactive,
Cc1ccccc1NC(=S)NC(=O)c1cc(-c2ccccc2)nc2ccccc12,2.82 µM (active),
C/C(CCN1CCCc2nc(C)c(C)cc21)=N\OC[C@@H](O)[C@@H]1O[C@@H]2OC(C)(C)O[C@@H]2[C@H]1O,,-36.9% [at 11.4 µM]

Structure (SMILES),AC50,"activity, negative = inhibition"
NS(=O)(=O)c1cc2c(cc1C(F)(F)F)N[C@H](Cc1ccccc1)NS2(=O)=O,,-20.3% [at 25.6 µM]
N#Cc1cccc(NC(=O)N2CCCC3(CCN(C(=O)c4cnccn4)CC3)C2)c1,inactive,
Cc1cc(NC(=O)c2ccc(S(=O)(=O)Nc3ccccc3)cc2)no1,5.01 µM (active),
O=C(O)[C@H]1C[C@H](C(=O)O)N1,inactive,
COC(=O)CCSc1cc([N+](=O)[O-])cc2c1c(C1OCCS1)nn2-c1ccccc1 (stereo not drawn),25.1 µM (active),
C/C(=N\N1CCN(C2c3ccccc3-c3ccccc32)CC1)c1ccncc1,3.16 µM (active),
COc1ccccc1N1CCN(CCCCNS(=O)(=O)c2cccc3c(N(C)C)cccc23)CC1,0.501 µM (active),
CCC/C=C(\CCC)C(NC(=O)c1ccc(C(F)(F)F)cc1)c1ccccc1 (stereo not drawn),10 µM (active),
O=c1ccc(NS(=O)(=O)c2ccccc2)cn1Cc1ccc(Cl)c(Cl)c1,0.2 µM (active),
CO/N=C(\C(=O)N[C@@H]1C(=O)N2C(C(=O)O)=C(COC(N)=O)CS[C@@H]12)c1ccco1,inactive,
CC(C)N1CCN(c2ccncc2S(=O)(=O)N2CCCCC2)CC1,,-23.9% [at 11.4 µM]
Cn1ncc2c(Cl)ncnc21,,-3.14% [at 11.4 µM]
Cc1ccc(C)n1CCN1CCN(CC(=O)Nc2cc(C(F)(F)F)ccc2Cl)CC1,10 µM (active),
CN(C)/N=N\c1nc[nH]c1C(N)=O,,30.5% [at 25.6 µM]
CCN(CC)CCNC(=O)c1cc(Br)c(N)cc1OC,inactive,
Clc1ccc(C(c2nnnn2C2CCCC2)N2CCN(Cc3ccncc3)CC2)cc1 (stereo not drawn),0.224 µM (active),
COc1cc2c(CCNC(C)=O)c[nH]c2cc1Cl,5.01 µM (active),
Cc1ccc(-n2ccnc2SCC(=O)N(CC(C)C)C2CCS(=O)(=O)C2)c(C)c1 (stereo not drawn),10 µM (active),
COc1cnc(NS(=O)(=O)c2ccc(N)cc2)nc1,,-19.3% [at 25.6 µM]
CCN(CC)c1ccc2cc(C(C)=O)c(=O)oc2c1,1.58 µM (active),
C[C@@]12CCC(=O)C=C1CC[C@H]1[C@@H]2[C@@H](O)C[C@]2(C)[C@@H]1CC[C@@]2(O)C(=O)COC(=O)C1CCCC1,,-27.7% [at 11.4 µM]
Cc1c(C)c2c(c(C)c1O)CC[C@@](C)(C(=O)O)O2,inactive,
CCOc1ccc(-c2cc(CCCC(=O)NCCc3ccc(OC)c(OC)c3OC)no2)cc1,1.58 µM (active),
CC1=NS(=O)(=O)c2cc(Cl)ccc2N1,inactive,
C[C@@](Cc1ccc(O)c(O)c1)(NN)C(=O)O,inactive,

Structure (SMILES),AC50,"activity, negative = inhibition"
Cc1ccc(C(=O)Nc2cc(Cl)ccc2OC(=O)c2ccc(C)cc2)cc1,11.2 µM (active),
CCCSc1nc(C)cc(C)c1S(=O)(=O)c1ccccc1C,2.24 µM (active),
O=C(COc1cccc2ccccc12)NNC(=O)c1cccs1,10 µM (active),
Cc1ccc(NC(=O)/C(=C\c2ccc([N+](=O)[O-])cc2)NC(=O)c2ccccc2)cc1,1.41 µM (active),
CN1[C@@H](CC(=O)c2ccccc2)CCC[C@@H]1C[C@@H](O)c1ccccc1,inactive,
Clc1ccc(-c2nnc(-c3ccccc3)c(N3CCSCC3)n2)cc1,14.1 µM (active),
CC(C)(C)Cn1nc(-c2ccc(Cl)cc2)c2c(N)ncnc21,inactive,
Cn1c(=O)c2c(nc(N3CCN(c4ccccn4)CC3)n2Cc2ccccc2Cl)n(C)c1=O,3.16 µM (active),
O=C(O)[C@@H]1[C@@H](C(=O)NCc2ccccn2)[C@@H]2C=C[C@@H]1O2,,36% [at 11.4 µM]
Cc1ccccc1-c1nccc(NCCN2CCOCC2)n1,10 µM (active),
Cc1cc(C)c(S(=O)(=O)NNC(=O)C2CCN(Cc3ccccc3)CC2)c(C)c1,inactive,
CC(C)=NOC[C@@H](O)COCc1ccco1,,-10.6% [at 11.4 µM]
CC(=O)NNc1nc2ccccc2s1,inactive,
Cc1ccc(C(=O)Oc2cc(C)n(C)c(=O)c2)cc1,inactive,
CCOc1ccccc1C1C(C(N)=O)=C(C)Nc2nc(-c3ccc(OC)cc3)nn21 (stereo not drawn),10 µM (active),
COc1ccccc1-c1nc(NCCN2CCOCC2)c2ccccc2n1,inactive,
CC(=O)NCCNc1ncncc1-c1ccccc1C,inactive,
O=C(O)CCC(=O)Nc1ccc2ccccc2c1,,-18.3% [at 11.4 µM]
COc1ccc(-n2c(=O)c(-c3cn(C)c4ccccc34)nc3cnc(OC)nc32)cc1,inactive,
CON(C)C(=O)c1nnc2c3ccccc3n(S(=O)(=O)c3ccc(C)cc3)c2n1,,16% [at 11.4 µM] and 19.4% [at 11.4 µM]
N#Cc1c(-c2ccccc2)no[n+]1[O-],inactive,
Cc1ccccc1C(=O)NNC(=O)c1ccoc1C,inactive,
COc1ncc2ncc(=O)n(Cc3ccc(F)cc3)c2n1,7.94 µM (active),
